# Laboratory results taken from PubChem BioAssay (NCATS).
# Records with an inconclusive call do not appear. Entries that show only a call come without a potency. Active and inactive are the calls of the source. Calls follow the shape of the dose curve; as a rule, active = well fitted inhibition curve with a large enough effect; inconclusive = small, poorly fitted or top-dose-only effect, or effect the other way; inactive = no such curve, though single readings can be large or run the other way.
# Test: High Content Imaging Cell-Based qHTS for Inhibitors of the mTORC1 Signaling Pathway in MEF Cells (AID 2667);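 also: Tsc2-/- p53-/- MEFs stably re-expressing wild-type Tsc2 exposed 24 h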
# Details: series mostly up to 38.3 µM
# Method in brief: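 MEF (Tsc2-/-, p53-/-, WT Tsc2 re-expressed); cpd 24 h, 37 °C; PFA fix; Alexa-488 anti-p-rpS6 Ser235/236, PI, Hoechst; IN Cell imaging; Hoechst/Alexa-488 intensity ratio; % active cells, thresholds set from rapamycin and DMSO wells.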
row,Structure (SMILES),Potency
1,C[N+]1(C)CCOC(O)(c2ccc(-c3ccc(C4(O)C[N+](C)(C)CCO4)cc3)cc2)C1 (centres undefined),inactive
2,COc1ccc2[nH]cc(CCN)c2c1,inactive
3,NC(CCCCCP(=O)(O)O)C(=O)O (centres undefined),inactive
4,CC(C)NP(=O)(NC(C)C)OP(=O)(NC(C)C)NC(C)C,inactive
5,C[C@]12Cc3cn4c(nc3C=C1CCC1C2CC[C@@]2(C)[C@H]1CC[C@@]2(O)C#N)nc1ccccc14 (some centres undefined),inactive
6,CCCN1CC[C@@H]2c3cc(O)ccc3CC[C@@H]21,inactive
7,NCCCP(=O)(O)O,inactive
8,C[N+](C)(C)CCOC(=O)CBr,inactive
9,C=CCN1C[C@@H](C)N([C@H](c2ccc(C(=O)N(CC)CC)cc2)c2cccc(OC)c2)C[C@@H]1C,inactive
10,Cc1o[nH]c(=O)c1CC(N)C(=O)O (centres undefined),inactive
11,C[N+](C)(C)CC#CCN1CCCC1=O,inactive
12,NC(C(=O)O)c1cc(=O)[nH]o1 (centres undefined),inactive
13,O=C(O)c1cc[c]([Hg][Cl])cc1,inactive
14,C[Se]C[C@H](N)C(=O)O,inactive
15,CO[C@H]1CC=C2CCN3CCC4=C(CC(=O)OC4)[C@]23C1,inactive
16,COc1ccc(CNC(=O)/C=C/c2ccc3[nH]cc(CCN(C)C)c3c2)cc1,inactive
17,COc1ccc(OC)c(C(O)C(C)N)c1 (centres undefined),inactive

row,Structure (SMILES),Potency
1,CC12NC(Cc3ccccc31)c1ccccc12 (centres undefined),inactive
2,NC(=O)c1ccc(OCC(O)CN2CC=C(c3ccc(F)cc3)CC2)cc1 (centres undefined),inactive
3,C=CCN1CC[C@]23c4c5ccc(O)c4O[C@H]2/C(=N/NC(=O)c2ccccc2)CC[C@@]3(O)[C@H]1C5,inactive
4,CC(=O)NBr,inactive
5,CN1CCc2cccc(Cl)c2CC1,inactive
6,CN(C(=O)Cc1ccc(Cl)c(Cl)c1)C(CN1CCCC1)c1cccc(OCC(=O)O)c1 (centres undefined),inactive
7,C[C@@H]1O[C@H](C[N+](C)(C)C)CS1,inactive
8,CCCN(CCC)C1CCc2cccc(O)c2C1 (centres undefined),inactive
9,C[C@H](Cc1ccc2c(c1)OC(C(=O)O)(C(=O)O)O2)NC[C@H](O)c1cccc(Cl)c1,inactive
10,CC(Cc1ccc(OCC(=O)O)cc1)NCC(O)c1cccc(Cl)c1 (centres undefined),inactive
11,NCCc1ccc(S(=O)(=O)F)cc1,inactive
12,Clc1ccc(N2CC3CCC(C2)N3)nn1,inactive
13,NC(=O)c1cc(N2CC2)c([N+](=O)[O-])cc1[N+](=O)[O-],inactive
14,O=S1(=O)N(CCN2CC=C(c3c[nH]c4cc(F)ccc34)CC2)c2cccc3c2N1CCC3,inactive
15,NC(Cc1ccc(N(CCCl)CCCl)cc1)C(=O)O (centres undefined),inactive
16,N[C@@H](CCl)C(=O)O,inactive
17,NC(N)=NOCC[C@H](N)C(=O)O,inactive
